12-LOX inh: Primary qHTS assay for inhibitors of human arachidonate 12S-lipoxygenase (ALOX12): Round 2; Potency, µM (series often up to 108 µM), without a hit: at the highest dose activity change, negative = inhibition, usual class: inhibitors; Polyunsaturated fatty acid lipoxygenase ALOX12 (Homo sapiens), P18054; purified 12hLO, xylenol orange hydroperoxide absorbance; actives 1.1% (n = 580,000); AID 1671190, 2021; also: potency is read from the fitted curve at half-maximal effect
Target sequence (P18054 whole entry, looked up): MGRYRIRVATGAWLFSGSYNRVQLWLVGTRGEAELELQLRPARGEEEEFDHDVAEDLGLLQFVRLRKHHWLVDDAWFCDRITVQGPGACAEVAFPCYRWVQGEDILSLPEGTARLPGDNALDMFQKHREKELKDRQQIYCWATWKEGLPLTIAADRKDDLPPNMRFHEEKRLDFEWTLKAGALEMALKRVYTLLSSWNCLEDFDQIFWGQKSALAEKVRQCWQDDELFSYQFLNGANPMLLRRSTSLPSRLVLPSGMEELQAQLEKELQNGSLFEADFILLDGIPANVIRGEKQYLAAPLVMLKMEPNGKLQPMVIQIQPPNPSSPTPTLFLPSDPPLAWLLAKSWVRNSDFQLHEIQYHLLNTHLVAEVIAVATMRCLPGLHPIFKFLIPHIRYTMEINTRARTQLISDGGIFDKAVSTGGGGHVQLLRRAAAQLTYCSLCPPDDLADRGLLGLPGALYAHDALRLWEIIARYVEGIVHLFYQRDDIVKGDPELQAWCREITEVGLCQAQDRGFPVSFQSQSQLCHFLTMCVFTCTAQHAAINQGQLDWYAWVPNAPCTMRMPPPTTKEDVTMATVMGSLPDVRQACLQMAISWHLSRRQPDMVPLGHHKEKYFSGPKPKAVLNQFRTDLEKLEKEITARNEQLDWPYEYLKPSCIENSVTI
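Purified human 12hLO (150 nM final) in 25 mM Hepes, 0.01% Triton X-100, pH 7.0 was preincubated 15 min at room temperature with compound. Then 40 uM arachidonic acid was added, 30 min. Hydroperoxide was read by Fe-XO absorbance ratio 573/405 nm.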
HT1080 IDH1KD tx: qHTS for induction of synthetic lethality in tumor cells producing 2HG: qHTS for the HT-1080-IDH1KD cell line. HT-1080 IDH1 knockdown viability, ATP luminescence, 48 h. Potency, µM (series often up to 46.1 µM), for inactives: top-dose activity, negative = toxicity, usual class: cytotoxic. actives 2% (n = 360,000);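 also: potency is read from the fitted curve at half-maximal effect; 0% = DMSO wells and -100% = cell-free medium wells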
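IDH1KD HT-1080 cells, 750/well, RPMI + 5% FBS; compound pinned after 2 h settling; 48 h, 37 °C; CellTiter-Glo luminescence; % activity normalised to DMSO and no-cell wells; curves fitted, classed by r2 and efficacy.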
IL-1B inflam inh: qHTS for Inhibitors of Inflammasome Signaling: IL-1-beta AlphaLISA Primary Screen. THP-1 LPS/ATP IL-1B secretion, AlphaLISA, 16 h; stronger effect = lower value. activity change, % at 57.5 µM. actives 4.7% (n = 360,000). AID 743279, 2014; in the data active = activity change below about -50%; inconclusive = mostly about -30% to -49%
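THP-1 cells pretreated 1 hr with compounds (up to 57.5 uM final), then stimulated with LPS (250 ng/mL final) plus ATP (1.25 mM final); secreted IL-1B measured by AlphaLISA after 16 hr, decreased signal indicating inhibition.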
DT40 TDP1 CPT: qHTS for Inhibitors of human tyrosyl-DNA phosphodiesterase 1 (TDP1): qHTS in cells in presence of CPT; chicken DT40 Tdp1-/-;hTDP1 cells + 20 nM CPT, ATP luminescence, 48 h; Potency, µM (doses to about 46.2 µM), inactives show top-dose activity change, negative = growth inhibition, usual class: inhibitors; actives 12% (n = 420,000); AID 686979, 2013; also: potency is read from the fitted curve at half-maximal effect; nearly all actives have a fitted effect of over 55% in size
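Chicken DT40 Tdp1-/- cells stably complemented with human TDP1 were seeded at 400 cells/well in medium containing 20 nM camptothecin, exposed to pin-transferred compounds, and grown at 37 °C for at least 48 hr. Viability was read as ATP luminescence.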
DT40 TDP1 no CPT: qHTS for Inhibitors of human tyrosyl-DNA phosphodiesterase 1 (TDP1): qHTS in cells in absence of CPT; AID 686978, 2013; Potency, µM (titrated, usually from 46.2 µM), without a hit: at the top dose activity change, negative = growth inhibition, actives largely listed as inhibitors; actives 15% (n = 420,000); DT40 Tdp1-/- hTDP1 cells, no CPT, ATP luminescence, 48 h; also: potency is read from the fitted curve at half-maximal effect; nearly all actives have a fitted effect of over 55% in size
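DT40 Tdp1-/-;hTDP1 cells, no CPT (DMSO vehicle only), 400 cells/well; compounds pin-transferred; ≥48 hr, 37 °C; CellTiter-Glo 30 min RT dark, luminescence read.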
HT1080NT lethal: qHTS for induction of synthetic lethality in tumor cells producing 2HG: qHTS for the HT-1080-NT fibrosarcoma cell line. Potency, µM (series often up to 46.1 µM), inactives show top-dose activity, negative = less viability, actives largely listed as cytotoxic. AID 686970, 2013. actives 1.6% (n = 360,000). HT-1080-NT fibrosarcoma viability, CellTiter-Glo ATP luminescence, 48 h;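 also: NT is the 2HG producing partner of a matched IDH1 knockdown line; potency is read from the fitted curve at half-maximal effect; 0% = DMSO-treated cells and -100% = media-only wells without cells; nearly all actives have a fitted effect of over 55% in size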
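A 48-hour cytotoxicity screen used HT-1080-NT cells plated 2 hours before compound delivery. ATP-based CellTiter-Glo luminescence measured viability, normalized to DMSO and no-cell controls.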
An asterisk follows results filed as active; u = inconclusive; x = no result given; [ ] = another dose, or the depositor's remark. Shown is part of a subset that was picked to be rich in hits. Unless noted, calls follow the shape of the dose curve; as a rule, active = well fitted curve in the direction sought with a large enough effect; inconclusive = small, poorly fitted or top-dose-only effect, or another doubt; inactive = no such curve, though single readings can be large; an effect the other way counts as inactive or inconclusive. Unless noted, % is scaled to controls: 0 for no effect and ±100 for the full control effect.

SMILES	12-LOX inh	HT1080 IDH1KD tx	IL-1B inflam inh	DT40 TDP1 CPT	DT40 TDP1 no CPT	HT1080NT lethal
Cc1cccc(NS(=O)(=O)c2ccc(C)c(C(=O)NCC(c3ccco3)N3CCCCC3)c2)c1 (centres undefined)	0%	-3%	-3	21µM*	18µM*	-3%
Cc1ccc(OCCn2cnc3cc([N+](=O)[O-])ccc3c2=O)cc1	3%	-25%	16	u	u	-12%
O=C(NC1CCCC1)c1cc(Nc2cccc(C(F)(F)F)c2)nc2ccccc12	-13%	x	x	u	u	x
COc1ccc(NS(=O)(=O)c2cccc(C(=O)NCC(c3ccco3)N3CCCC3)c2)cc1 (centres undefined)	5%	-15%	17	-9%	-27%	-23%
Nc1ncccc1CNC(=O)[C@H]1CCC[C@H](O)C1	-4%	x	x	x	x	x
Cc1ccc(NC(=O)Cn2c(-c3cncs3)nc3ccccc32)c(Br)c1	-27%	x	x	u	u	x
C=C1[C@H](CO)[C@@H](O)C[C@@H]1n1cnc2c(=O)[nH]c(N)nc21	x	x	x	0.0084µM*	0.0053µM*	x
Cn1c(C(=O)N2CCCC(C(=O)NCCCc3ccccc3)C2)cc2sccc21 (centres undefined)	8%	-17%	-10	18µM*	10µM*	-22%
C/C(=N\Nc1cc(C)nc(-c2ccccc2)n1)c1cccc([N+](=O)[O-])c1	-2%	-10%	-29	21µM*	u	1%
O=C1C=C(Nc2cccc3cccnc23)c2ccccc2C1=O	u	2.1µM*	-78*	5.8µM*	7.3µM*	u
O=C1c2ccccc2C(=O)N1CCN1CCOCC1	4%[57.4 µM]	0%	-27	22%	-8%	-2%
CC(=O)c1ccc2cccc3c2c1N=CN3C	2%	-14%	-59*	-4%	-12%	0%
CCN1C(=O)[C@H]2[C@@H](c3ccc(C(F)(F)F)cc3)N[C@]3(CCCN(Cc4ccc(F)cc4)C3=O)[C@H]2C1=O	-15%	-5%	2	21µM*	9.2µM*	-2%
COc1ccc(Cl)cc1S(=O)(=O)Nc1ccc2c(c1)n(C)c(=O)n2C	u	u	25	15µM*	u	u
CN(C)CCCNC(=S)Nc1ccc(-c2ccccc2)cc1	u	u	-6	u	u	21µM*
O=C(O)CC1NC(=S)N(Cc2ccccc2)C1=O (centres undefined)	u	-21%	4	21µM*	18µM*	-11%
Cc1ccc(C(C(=O)Nc2ccc3c(c2)OCO3)N(C)C(=O)Cc2c[nH]c3ccccc23)cc1 (centres undefined)	-17%	u	-52*	u	-20%	u
CC(C)NC(=O)Nc1ccc2c(c1)C(=O)N([C@H](C)CO)C[C@H](C)[C@@H](CN(C)Cc1ccc(C(F)(F)F)cc1)OCCCC[C@H](C)O2	-23%	-28%	u	21µM*	u	8%
COc1cccc(C(C)(O)c2nc(-c3ccc4ccccc4c3)cs2)c1 (centres undefined)	-5%	u	28	u	u	u
Cc1nn(-c2ccc(N3CCCC3)nn2)c(C)c1CCC(=O)Nc1ccc(F)c(Cl)c1	-22%	x	x	18µM*	26µM*	x
CCCCOc1ccc(C(=O)Nc2cccc3cccnc23)cc1	-14%	x	x	x	x	x
COc1cccc(C(O)c2nc(-c3ccc(N(C)C)cc3)cs2)c1 (centres undefined)	-3%	u	28	23µM*	16µM*	-18%
COCc1nnc(NC(=O)c2ccc(S(=O)(=O)N(CC(C)C)CC(C)C)cc2)o1	0%	u	89	u	u	u
CNc1c(NC(=O)c2cc(OC)ccc2Br)c(=O)oc2ccccc12	-19%	x	x	x	x	x
COCCC(=O)N1CCCCC1c1noc(COc2ccc(C)cc2)n1 (centres undefined)	-6%	x	x	x	x	x
SMILES	12-LOX inh	HT1080 IDH1KD tx	IL-1B inflam inh	DT40 TDP1 CPT	DT40 TDP1 no CPT	HT1080NT lethal
CN1[C@@H](CCC(=O)NCc2cccs2)CNC(=O)[C@@H]2[C@H]1CCN2Cc1ccc(C(F)(F)F)cc1	39%	x	x	x	x	x
O=C(NCC(c1ccco1)N1CCc2ccccc21)C(=O)Nc1ccccc1F (centres undefined)	-17%	-18%	-7	u	18µM*	-3%
CCOc1ccccc1NC(=O)CSc1nc2ccccc2c(=O)n1CC1CCCO1 (centres undefined)	2%	5%	7	u	u	5%
COCCn1cnnc1C(C)Nc1nc(-c2cccnc2)nc2c1CNC2 (centres undefined)	68%	x	x	x	x	x
CCOc1ccc2nc(NCCNC(=S)NCCCN(C)C)c(C#N)cc2c1	-20%	u	x	u	26µM*	-24%
N#Cc1ccc(C23CC4(C2)[C@H](CN(P(=O)(c2ccccc2)c2ccccc2)[C@@H]4c2ccccc2)C3c2ccc(Cl)nc2)cc1 (some centres undefined)	x	-21%	u	23µM*	u	u
Cc1cc(C)nc(SCCCNCc2ccc(Br)cc2)n1	u	-28%	-4	u	21µM*	u
O=C(c1cccc(Cl)c1)N1CCN(c2cn[nH]c(=O)c2Cl)CC1	-14%	x	x	x	x	x
CCOc1cc(/C=C(\C#N)c2nc3ccccc3[nH]2)ccc1OC(C)C(=O)O (centres undefined)	-29%	7%	10	6%	-7%	13%
CCOC(=O)C1=C(C)N(C[C@@H]2CC[C@@H](Cc3ccc(-c4ccccc4)cc3)O2)C(=O)NC1c1ccc(SCc2ccco2)c([N+](=O)[O-])c1 (some centres undefined)	18µM*	-3%	-16	u	u	-1%
CN(C)Cc1cn([C@H]2CO[C@H]3[C@@H]2OC[C@H]3O)nn1	-4%[176 µM]	x	x	x	x	x
O=[N+]([O-])c1ccc(Nc2nc(NCCN3CCOCC3)nc(Nc3ccc(I)cc3)n2)cc1	x	x	x	7.1µM*	4.5µM*	x
Cc1cc2c(=O)n(C)c(SCC(=O)NCC3CCCO3)nc2s1 (centres undefined)	0%	1%	16	6%	-1%	2%
COC(=O)c1ccc(CN2CCCC(C(=O)c3cc(F)ccc3OC)C2)cc1 (centres undefined)	u	-6%	0	u	-28%	-5%
CC(C)(Oc1ccc(Cl)cc1)C(=O)N(Cc1ccccc1)c1ccccn1	13%	5%	0	u	18µM*	5%
OC(CN1CCN(c2ccccn2)CC1)Cn1c2ccccc2c2ccccc21 (centres undefined)	u	u	-5	15µM*	8.2µM*	-30%

High-throughput results as filed in PubChem.
